Data taken from article PMC11995724, “Antibiotic target discovery by integrated phenotypic and activity-based profiling of electrophilic fragments” (Cell chemical biology, 2025).
Out of some 3,200 compounds screened, about 110 (3.4%) showed an effect of 50% or more. This is one part of a sample in which strong results are shown more often than they occur.

These compounds were tested on T1, V. cholerae SAD30. Conditions: relative growth, OD600, LB; 25 µM; inhibitor.
T1 construct: SAD30
Design: species or system S. aureus MSSA476 (TSB) or V. cholerae SAD30 (LB); 384-well bacterial growth screen at 25 uM, OD600 relative to DMSO control
With `Cc1cc(C(=O)C(C)Cl)c(C)n1-c1ccc(OC(F)F)cc1` (centres unmarked) [10-E10, 2-chloro-1-{1-[4-(difluoromethoxy)phenyl]-2,5-dimethyl-1H-pyrrol-3-yl}propan-1-one] the “% of control remaining” value was 97.7206%.
With `C=CC(=O)N(Cc1cn2ccccc2n1)C1CC1` [3-J21, N-cyclopropyl-N-({imidazo[1,2-a]pyridin-2-yl}methyl)prop-2-enamide] the “% of control remaining” value was 90.3253%.
For `O=C(O)C(c1ccccc1)N1C(=O)C=CC1=O` (stereo not drawn) [10-E21, 2-(2,5-dioxo-2,5-dihydro-1H-pyrrol-1-yl)-2-phenylacetic acid], the “% of control remaining” value was 103.487%.
`C=CC(=O)N1CCC[C@H]1C(=O)Nc1cccc(C)n1` [1-B10, (2S)-N-(6-methylpyridin-2-yl)-1-(prop-2-enoyl)pyrrolidine-2-carboxamide] was tested, and the “% of control remaining” value was 90.0393%.
`Cl.O=C(CCl)c1ccncc1` [10-M09, 2-chloro-1-(pyridin-4-yl)ethan-1-one hydrochloride] was tested, and the “% of control remaining” value was -0.1559%.
In the case of `C=CCNC(=O)C(C#N)=Cc1ccc(C)s1` [9-F05, 2-cyano-3-(5-methylthiophen-2-yl)-N-(prop-2-en-1-yl)prop-2-enamide], the “% of control remaining” value was 77.8382%.
In the case of `Cl.O=C(CCl)c1ccncc1F` [10-I09, 2-chloro-1-(3-fluoropyridin-4-yl)ethan-1-one hydrochloride], the “% of control remaining” value was 0%.
In the case of `CCOC(=O)c1c(NC(=O)CCl)sc(C)c1C` [4-O15, ethyl 2-(2-chloroacetamido)-4,5-dimethylthiophene-3-carboxylate], the “% of control remaining” value was 102.998%.
`Cc1cc(C(=O)CCl)c(C)n1-c1cccc([N+](=O)[O-])c1` [10-B16, 2-chloro-1-[2,5-dimethyl-1-(3-nitrophenyl)-1H-pyrrol-3-yl]ethan-1-one] was tested, and the “% of control remaining” value was 67.329%.
With `O=C(CCl)Cc1ccc(F)cc1F` [10-G17, 1-chloro-3-(2,4-difluorophenyl)propan-2-one] the “% of control remaining” value was 31.4826%.
With `CCN(CC)c1ccc(NC(=O)CCl)cc1` [6-N10, 2-chloro-N-[4-(diethylamino)phenyl]acetamide] the “% of control remaining” value was 90.5489%.
In the case of `C=CC(=O)N1CCC(C(=O)N(C)Cc2ccon2)CC1` [2-I14, N-methyl-N-[(1,2-oxazol-3-yl)methyl]-1-(prop-2-enoyl)piperidine-4-carboxamide], the “% of control remaining” value was 86.7992%.
For `CSc1ccccc1NC(=O)CN(C)C(=O)CCl` [4-L03, 2-chloro-N-methyl-N-({[2-(methylsulfanyl)phenyl]carbamoyl}methyl)acetamide], the “% of control remaining” value was 116.282%.
`COCCn1c(C)cc(C(=O)CCl)c1C` [10-D13, 2-chloro-1-[1-(2-methoxyethyl)-2,5-dimethyl-1H-pyrrol-3-yl]ethan-1-one] was tested, and the “% of control remaining” value was 99.9026%.
